Molecules are shown by their SMILES. Compounds without any hit were thinned out: in the full panel of roughly 83,000, 20% have a hit.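 Cell lines were cultured in 96-well plates, exposed to a single compound concentration, and assessed for percent growth 48 hours later.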 A number with no mark means an inactive call. Activity calls are given as the source filed them. Rule for the calls: active = growth percent below 10; inactive = the rest.

One test relates to OVCAR-8 ovarian. Kind of test: NCI-60 one-dose screen, 48 h (100 = growth as untreated, 0 = no growth, -100 = all killed). The settings on record: 10 µM unless noted.
With `Cc1cc(NCCCNc2ccnc3cc(Cl)ccc23)nc(N2CCN(C)CC2)n1`, the growth is 77.1%.

As to `CCCc1cc(=O)n2c(C(=O)Nc3ccccc3OC)c(C(=O)Nc3ccc(F)cc3)sc2n1`, the growth was 18.5% [30 µM].

As for `N#Cc1cccc(/C=C(/C(=O)c2ccccc2)c2ccccc2)c1`, the growth is 20.4%.

In the case of `CCC1(c2ccccc2)Oc2ccccc2-n2c(C#N)c3ccccc3c2C1=O` (centres undefined), the growth was 98.4%.

For the compound `C/C(=N/N=C(N)N)c1ccc(N)cc1`, the growth is 111%.

On to `CC(C)c1nc(N(C)S(C)(=O)=O)nc(-c2ccc(F)cc2)c1/C=C/[C@@H](O)C[C@@H](O)CC(=O)O`, for which the growth is 90.5%.

`COc1ccc(/C=C(\C#N)c2ccccc2)cc1`: the growth is 92%.

In the case of `Fc1ccc([C@@H]2CCNC[C@H]2COc2ccc3c(c2)OCO3)cc1`, the growth is 95.9%.

Consider `COc1cc(/C=C/C(=O)c2c(-c3ccc(F)cc3)nc3sc(C)nn23)cc(OC)c1OC`, for which the growth was 9.66% (active).

`CCC(C)CC(CC)NCCN1CCN(C(CC)CC(C)CC)C1=S` (centres undefined): the growth was 62.7%.

Turning to `COc1cccc(-c2nnc(N)o2)c1`, the growth is 98.7%.

In the case of `CCCCSc1cc(C)nc(N)n1`, the growth was 107%.

`Cc1ccsc1/C=C/C1=NCCCN1C`: the growth is 108%.

`Nc1c2ccccc2nc2ccccc12` (tested in a mixture with another compound): the growth is 4.39% (active).

As for `COc1cc(/C=C/C(=O)c2c(-c3ccc(Cl)cc3)nc3sc(C)nn23)cc(OC)c1OC`, the growth was 53.3%.

As to `CCCCc1nc(Cl)c(CO)n1Cc1ccc(-c2ccccc2-c2nn[nH]n2)cc1`, the growth was 103%.

For the compound `CN(CCOc1ccc(CC2SC(=O)NC2=O)cc1)c1ccccn1` (centres undefined), the growth is 91.9%.

As to `N#Cc1c2ccccc2c2n1-c1ccccc1OC(c1ccccc1)C2=O` (centres undefined), the growth was 11.6%.

For `Nc1nc(N)c([N+](=O)[O-])c(=O)[nH]1`, the growth is 106%.

Consider `Cc1c(C(N)=O)sc2ncn(Cc3ccccc3)c(=O)c12`, for which the growth is 110%.

With `CC(=O)O[C@H]1C(=O)[C@@]2(C)C([C@H](OC(=O)c3ccccc3)[C@]3(O)C[C@H](OC(=O)[C@H](O)[C@@H](NC(=O)c4ccccc4)c4ccccc4)C(C)=C1C3(C)C)[C@]1(OC(C)=O)CO[C@@H]1C[C@@H]2O` (some centres undefined), the growth was 26.6%.

Consider `CC1(C)OC(=O)C(=Cc2ccccc2Br)C(=O)O1`, for which the growth was 99.4%.

In the case of `COC1CC2CCC(C)C(O)(O2)C(=O)C(=O)N2CCCCC2C(=O)OC(C(C)CC2CCC(O)C(OC)C2)CC(=O)C(C)C=C(C)C(O)C(OC)C(=O)C(C)CC(C)/C=C/C=C/C=C1C` (centres undefined), the growth is 38.2%.

For the compound `COc1cc([C@@H]2c3cc4c(cc3C(O[C@@H]3O[C@@H]5CO[C@@H](c6cccs6)OC5[C@H](O)[C@H]3O)C3COC(=O)[C@@H]32)OCO4)cc(OC)c1O` (some centres undefined), the growth is -43% (active).

Take `Cn1c(=O)c2nc(SCc3ccccc3)n(C)c2n(C)c1=O`: the growth is 106%.

With `O=c1cc(-c2cccnc2)oc2c1ccc1ccccc12`, the growth is 87%.

`C/C(=N\N1CC(=O)NC1=O)c1ccc([N+](=O)[O-])o1`: the growth was 98.2%.

With `NC(N)=N/N=C(/c1ccccc1)c1ccc(Cl)cc1`, the growth was 103%.

`N#Cc1ccc(NC(=O)Nc2ccc(Oc3ccc(NC(=O)Nc4ccc(C#N)cc4)cc3)cc2)cc1`: the growth is 31%.

Consider `Cc1c(NCc2nnc3n(Cc4ccccc4)c(=O)c4c5c(sc4n23)CCCC5)c(=O)n(-c2ccccc2)n1C`, for which the growth was 86.3%.

Regarding `O=C(Nc1ccc(OCc2nnc(-c3ccccc3)o2)c(F)c1)Nc1ccc(Cl)c(C(F)(F)F)c1`, the growth is 24.5%.

For the compound `Cc1cc(N2CCOCC2)nc(N2CCOCC2)n1`, the growth was 104%.

`COc1cc2c(C#N)n3c(c2cc1OC)C(=O)C(c1ccccc1)Oc1ccccc1-3` (centres undefined): the growth was 18.1%.

As for `O=[N+]([O-])c1ccc(N/N=C\c2ccccc2[N+](=O)[O-])nc1`, the growth was 107%.

Take `CO[C@H]1CC(O[C@@H]2/C(C)=C/C[C@@H]3C[C@@H](C[C@]4(CC[C@H](C)[C@@H](C5CCCCC5)O4)O3)OC(=O)[C@@H]3C=C(C)/C(=N/O)[C@H]4OC/C(=C\C=C\[C@@H]2C)[C@]43O)O[C@@H](C)C1O` (some centres undefined): the growth is -51.3% (active).

Regarding `COc1ccc(OC)c(NC(=O)c2cc3oc4ccccc4c3cc2O)c1`, the growth was 86.7%.

For the compound `C=C1CC[C@@H]2[C@](C)(COC(C)=O)[C@H](OC(C)=O)CC[C@@]2(C)[C@@H]1CC(Nc1ccc(S(=O)(=O)Nc2cc(C)on2)cc1)C1=CCOC1=O` (some centres undefined), the growth is 16.1%.

The subject of the next test is OVCAR-5 ovarian. The description is as above. The settings on record: 10 µM unless noted.
Take `Cc1cc(NCCCNc2ccnc3cc(Cl)ccc23)nc(N2CCN(C)CC2)n1`: the growth was 86.6%.

Take `CCCc1cc(=O)n2c(C(=O)Nc3ccccc3OC)c(C(=O)Nc3ccc(F)cc3)sc2n1`: the growth was 57.8% [30 µM].

With `N#Cc1cccc(/C=C(/C(=O)c2ccccc2)c2ccccc2)c1`, the growth is 80.4%.

For `CCC1(c2ccccc2)Oc2ccccc2-n2c(C#N)c3ccccc3c2C1=O` (centres undefined), the growth is 108%.

Regarding `C/C(=N/N=C(N)N)c1ccc(N)cc1`, the growth is 105%.

Consider `CC(C)c1nc(N(C)S(C)(=O)=O)nc(-c2ccc(F)cc2)c1/C=C/[C@@H](O)C[C@@H](O)CC(=O)O`, for which the growth was 108%.

Turning to `COc1ccc(/C=C(\C#N)c2ccccc2)cc1`, the growth was 92.1%.

As for `Fc1ccc([C@@H]2CCNC[C@H]2COc2ccc3c(c2)OCO3)cc1`, the growth is 73.5%.

Regarding `COc1cc(/C=C/C(=O)c2c(-c3ccc(F)cc3)nc3sc(C)nn23)cc(OC)c1OC`, the growth was 18.7%.

With `CCC(C)CC(CC)NCCN1CCN(C(CC)CC(C)CC)C1=S` (centres undefined), the growth was 37.2%.

`COc1cccc(-c2nnc(N)o2)c1`: the growth was 105%.

As for `CCCCSc1cc(C)nc(N)n1`, the growth was 94%.

Take `Cc1ccsc1/C=C/C1=NCCCN1C`: the growth was 111%.

As to `Nc1c2ccccc2nc2ccccc12` (tested in a mixture with another compound), the growth is 15.6%.

With `COc1cc(/C=C/C(=O)c2c(-c3ccc(Cl)cc3)nc3sc(C)nn23)cc(OC)c1OC`, the growth was 106%.

As to `CCCCc1nc(Cl)c(CO)n1Cc1ccc(-c2ccccc2-c2nn[nH]n2)cc1`, the growth was 101%.

For `CN(CCOc1ccc(CC2SC(=O)NC2=O)cc1)c1ccccn1` (centres undefined), the growth was 95.2%.

In the case of `N#Cc1c2ccccc2c2n1-c1ccccc1OC(c1ccccc1)C2=O` (centres undefined), the growth is 56.1%.

Regarding `Nc1nc(N)c([N+](=O)[O-])c(=O)[nH]1`, the growth is 100%.

Take `Cc1c(C(N)=O)sc2ncn(Cc3ccccc3)c(=O)c12`: the growth was 101%.

On to `CC(=O)O[C@H]1C(=O)[C@@]2(C)C([C@H](OC(=O)c3ccccc3)[C@]3(O)C[C@H](OC(=O)[C@H](O)[C@@H](NC(=O)c4ccccc4)c4ccccc4)C(C)=C1C3(C)C)[C@]1(OC(C)=O)CO[C@@H]1C[C@@H]2O` (some centres undefined), for which the growth was 27.2%.

For the compound `CC1(C)OC(=O)C(=Cc2ccccc2Br)C(=O)O1`, the growth was 96.6%.

As to `COC1CC2CCC(C)C(O)(O2)C(=O)C(=O)N2CCCCC2C(=O)OC(C(C)CC2CCC(O)C(OC)C2)CC(=O)C(C)C=C(C)C(O)C(OC)C(=O)C(C)CC(C)/C=C/C=C/C=C1C` (centres undefined), the growth is 59.2%.

Regarding `COc1cc([C@@H]2c3cc4c(cc3C(O[C@@H]3O[C@@H]5CO[C@@H](c6cccs6)OC5[C@H](O)[C@H]3O)C3COC(=O)[C@@H]32)OCO4)cc(OC)c1O` (some centres undefined), the growth is -9.71% (active).

For `Cn1c(=O)c2nc(SCc3ccccc3)n(C)c2n(C)c1=O`, the growth was 97.6%.

As for `O=c1cc(-c2cccnc2)oc2c1ccc1ccccc12`, the growth is 76.2%.

`C/C(=N\N1CC(=O)NC1=O)c1ccc([N+](=O)[O-])o1`: the growth is 111%.

Consider `NC(N)=N/N=C(/c1ccccc1)c1ccc(Cl)cc1`, for which the growth is 96%.

For `N#Cc1ccc(NC(=O)Nc2ccc(Oc3ccc(NC(=O)Nc4ccc(C#N)cc4)cc3)cc2)cc1`, the growth was 47.4%.

Take `Cc1c(NCc2nnc3n(Cc4ccccc4)c(=O)c4c5c(sc4n23)CCCC5)c(=O)n(-c2ccccc2)n1C`: the growth is 107%.

With `O=C(Nc1ccc(OCc2nnc(-c3ccccc3)o2)c(F)c1)Nc1ccc(Cl)c(C(F)(F)F)c1`, the growth is 64.5%.

As for `Cc1cc(N2CCOCC2)nc(N2CCOCC2)n1`, the growth is 99.7%.

For the compound `COc1cc2c(C#N)n3c(c2cc1OC)C(=O)C(c1ccccc1)Oc1ccccc1-3` (centres undefined), the growth is 69.2%.

For the compound `O=[N+]([O-])c1ccc(N/N=C\c2ccccc2[N+](=O)[O-])nc1`, the growth is 124%.

On to `CO[C@H]1CC(O[C@@H]2/C(C)=C/C[C@@H]3C[C@@H](C[C@]4(CC[C@H](C)[C@@H](C5CCCCC5)O4)O3)OC(=O)[C@@H]3C=C(C)/C(=N/O)[C@H]4OC/C(=C\C=C\[C@@H]2C)[C@]43O)O[C@@H](C)C1O` (some centres undefined), for which the growth was -83% (active).

On to `COc1ccc(OC)c(NC(=O)c2cc3oc4ccccc4c3cc2O)c1`, for which the growth is 103%.

Turning to `C=C1CC[C@@H]2[C@](C)(COC(C)=O)[C@H](OC(C)=O)CC[C@@]2(C)[C@@H]1CC(Nc1ccc(S(=O)(=O)Nc2cc(C)on2)cc1)C1=CCOC1=O` (some centres undefined), the growth was 52.2%.

The record behind these values is PubChem BioAssay (NCI).
